High-throughput results deposited in PubChem BioAssay by National Center for Advancing Translational Sciences (NCATS).
G9a block – blocks human histone lysine methyltransferase G9a; AID 504332; Potency, µM (top dose mostly 102 µM), hits mostly inhibitors; Q96KQ7; G9a H3K9 monomethylation, AlphaScreen, 2 h; hit rate 8.8% among 350,000; also: nearly all actives have a fitted effect of over 75% in size
Target sequence (Q96KQ7 913-1193 limits assumed): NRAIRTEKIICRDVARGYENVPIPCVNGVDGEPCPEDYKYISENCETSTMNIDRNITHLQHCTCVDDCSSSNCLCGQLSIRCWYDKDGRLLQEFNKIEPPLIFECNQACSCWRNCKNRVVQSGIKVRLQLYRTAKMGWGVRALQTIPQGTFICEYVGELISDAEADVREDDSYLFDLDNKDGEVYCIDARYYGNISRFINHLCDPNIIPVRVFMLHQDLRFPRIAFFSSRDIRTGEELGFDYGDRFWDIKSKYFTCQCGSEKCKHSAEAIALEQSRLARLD
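Chemiluminescent proximity detection of H3K9 monomethylation, read after 10 min bead incubation in the dark. Reaction: 20 nM G9a, 500 nM biotin-H3K9 peptide, 20 uM SAM cofactor, 2 h, room temperature, following 15 min enzyme-compound preincubation.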
CtBP-E1A blk – inhibitors of CtBP/E1A interaction | AlphaScreen GST-E1A/His-CtBP binding, 1536-well; stronger effect = lower value | activity change, % (concentration not given with the values) | hit rate 0.49% among 340,000 | AID 651724; in the data active = activity change below about -65%; inconclusive = mostly about -30% to -63%
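In 5 uL wells, 23 nL compound meets equimolar GST-E1A and His-CtBP (5X stock 125 nM each) for 2 h, 37 °C. Beads (5X, 50 ug/mL) then 1 h, 37 °C, dark.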
JMJD2A Tudor inh – inhibitors of human JMJD2A Tudor domain | O75164 | AlphaScreen JMJD2A-Tudor / H3K4me3 peptide binding | Potency, µM (top dose mostly 114 µM), actives largely listed as inhibitors | hit rate 4.4% among 390,000 | AID 504339; also: nearly all actives have a fitted effect of over 50% in size
Six1-Eya2 blk – inhibitors of human Six1/Eya2 interaction. activity change, % (no concentration beside the values). AlphaScreen GST-Six1/His-Eya2 binding, biochemical; stronger effect = lower value. Q15475+O00167. hit rate 0.56% among 360,000; in the data active = activity change below about -65%; inconclusive = mostly about -30% to -63%
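AlphaScreen luminescence read after one hour at 37 °C in darkness. Pin-transferred compounds met GST-Six1 and His-Eya2 protein (5X stock 250 nM/500 nM) plus glutathione donor and Ni-chelate acceptor beads (5X, 50 ug/mL).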
HP1b chromo inh – HP1-beta chromodomain-methylated histone interaction inhibition. P83916. AlphaScreen HP1-beta / biotin-H3K9me3 peptide binding. hit rate 0.56% among 390,000. AID 540317. Potency, µM (titrated, usually from 114 µM), usual class: inhibitors; also: nearly all actives have a fitted effect of over 70% in size
Target sequence (P83916 whole entry, looked up): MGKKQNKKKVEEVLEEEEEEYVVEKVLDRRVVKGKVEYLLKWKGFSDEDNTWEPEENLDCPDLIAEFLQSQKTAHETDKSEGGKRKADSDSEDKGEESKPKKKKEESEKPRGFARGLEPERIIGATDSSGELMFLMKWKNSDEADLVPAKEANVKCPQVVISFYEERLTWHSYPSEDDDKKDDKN
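AlphaScreen: HP1-beta (50 nM) preformed 30 min with biotin-H3(1-18)K9me3 peptide (50 nM) in PBS pH 7.4, 0.01% Tween-20. Compound added for 30 min at RT, then streptavidin donor/nickel chelate acceptor beads (10 ug/mL) for 30 min.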
BAZ2B block – blocks human BAZ2B | Potency, µM (titrated, usually from 114 µM), usual class: inhibitors | AID 504333 | AlphaScreen BAZ2B-H3K14Ac peptide displacement | Q9UIF8 | hit rate 4.4% among 360,000; also: nearly all actives have a fitted effect of over 60% in size
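AlphaScreen displacement: compounds (up to 110uM) incubated 30 min at room temperature with a preformed 50 nM BAZ2B/50 nM biotinylated H3K14Ac peptide complex in PBS pH 7.4 with Tween-20. Donor and acceptor beads at 10 ug/mL final added, 20 min light-protected before reading.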
Hits are given with their value; 0 = inactive; ? = inconclusive; - = no result shown; ! = a repeat was not active; [ ] = another dose, or the depositor's remark. Compounds with a hit are over-represented: about 10% of the library has one in this group of screens. Unless noted, calls follow the shape of the dose curve; as a rule, active = well fitted inhibition curve with a large enough effect; inconclusive = small, poorly fitted or top-dose-only effect; inactive = no such curve, though single readings can be large or run the other way.

SMILES	G9a block	CtBP-E1A blk	JMJD2A Tudor inh	Six1-Eya2 blk	HP1b chromo inh	BAZ2B block
COc1ccccc1CCNC(=O)Cc1c(C)c2cc3c(C)coc3cc2oc1=O	0	-	0	-	0	0
O=C(Oc1nsnc1N1CCOCC1)c1ccccc1	35µM	0	0	0	0	0
CCOC(=O)C1CCN(c2ccccc2CN2CCN(c3ccccc3OCC)CC2)CC1	0	0	0	0	0	0
O=C(O)c1cc(N/N=C/c2c[nH]c3ccccc23)ccc1Cl	44.7µM	0	?	0	0	?
CCN(CC)C(=S)SC1CCCCN(C(=O)c2ccc(F)cc2)C1=O (stereo unspecified)	0	0	0	0	0	0
Clc1ccc(-c2nc3ccccn3c2Nc2ccc3c(c2)OCCO3)s1	0	-	45µM	-	?	0
Cn1c(CSCCOc2ccccc2)n[nH]c1=S	10µM	0	6.3µM	0	0	0
Cc1cc(N/C=C/C(=O)c2cccs2)ccc1F	0	0	0	0	0	0
COc1ccc(CN2CCc3c([nH]c4ccccc34)C2)c(OC)c1C	32µM	0	1.3µM	0	?	45µM
O=C(c1ccc([N+](=O)[O-])cc1[N+](=O)[O-])N1CCc2ccccc21	-	0	0	0	0	?
CC(=O)Nc1ccc(Nc2ncnc3ccccc23)cc1	?	-	-	-	-	0
Cc1cc2cc(CNC(=O)Nc3ccccc3)ccc2n1C	32µM	0	?	?	?	0
COc1ccc(Cn2cc(CN3CC(N4CCSCC4)CS3(=O)=O)nn2)cc1 (stereo unspecified)	-	0	-	0	-	-
COc1ccc(C)cc1N(C(=O)c1ccc(C#N)cc1)C1=NC(C)(C)CS1	28.2µM	0	0	0	0	0
Cc1ccc(S(=O)(=O)N(C)C)cc1NC(=O)c1cc(=O)c2ccccc2o1	?	0	0	0	0	0
Cc1ccccc1-c1n[nH]c(=S)n1Cc1ccccc1	-	0	?	0	0	0
N#Cc1c(-c2cccnc2)cc(-c2ccccc2)nc1N	-	-	0	0	0	0
CCOC(=O)c1c(-c2ccc(Cl)cc2)csc1NC(=O)CNCc1ccco1	0	0	44.7µM	0	?	39.8µM
Cc1cccc(NC(=O)CSc2nc3c([nH]c4ccccc43)c(=O)n2-c2ccc(F)cc2)c1C	0	-	0	-	0	0
CC(C)NC[C@@H](O)c1ccc(O)c(O)c1	17.8µM!	0	44.7µM	0	?	?
COc1ccc(OC)c(NC(=O)CCC(=O)Nc2nnc(C(C)C)s2)c1	0	0	0	0	0	0
CC(C)c1nnc(SCC(=O)NC2CCCCC2)n1C	0	0	0	0	0	0
CCc1ccccc1NC(=O)N1CCC(CN2CCc3ccccc3C2)CC1	0	-	0	-	0	0
O=S(=O)(c1ccccc1)N1CCC2(CCCN(c3ccccn3)C2)CC1	0[12.7 µM]	-	-	-	-	-
COc1cc(O)c(C(CCN2CCCC(C)C2)c2ccc(N(C)C)cc2)c(OC)c1 (stereo unspecified)	?	?	25.1µM	?	?	39.8µM
CCNS(=O)(=O)c1ccc(NC(=O)c2ccccc2SCCOC)cc1	15.8µM	0	0	0	0	0
COc1ccc(C(=O)NNC(=O)CSc2nc3c([nH]2)c(=O)n(C)c(=O)n3C)cc1	22µM	-	0	0	0	0
O=C(CSc1nc2ccccc2c(=O)[nH]1)c1ccc(O)c(O)c1	0[12.7 µM]	0	56µM	0	0	0
CCC(C(=O)N1CCN(c2cc(Cl)ccc2C)CC1)n1nc(C)c2sc3ccccc3c2c1=O (stereo unspecified)	0	-	0	-	0	0
O=C(CNc1ccc2ccccc2c1)N/N=C/c1ccccn1	4µM	0	0	0	0	0
